# Only some compounds are listed: those with a hit (about 8% of all), similar ones and a draw of the others.
# SARS PLpro yeast-1: blocks SARS-CoV papain-like protease in a yeast assay; S. cerevisiae expressing SARS-CoV PLpro, growth rescue; Potency, µM (doses to about 32.9 µM), for the others: at the top dose activity, positive = growth rescue, most hits filed as activators; hit rate 0.19% among 330,000; calls by dose curve; note: potency is the fitted concentration of half-maximal effect; 0% is about no effect; nearly all actives have a fitted effect of over 55% in size
# HCV inh: inhibitors of hepatitis C virus infection; Potency, µM (highest dose often 41.8 µM), inactives show at the top dose activity change, negative = inhibition, usual class: inhibitors; hit rate 3.4% among 340,000; Huh7.5.1 HCVcc-Cre infection, luciferase reporter, 44 h; active = well fitted inhibition curve with a large enough effect; inconclusive = small, poorly fitted or top-dose-only effect, or another doubt; inactive = no such curve, though single readings can be large or run the other way; note: potency is the fitted concentration of half-maximal effect; % is set by controls: 0 for no effect and ±100 for the full control effect
#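 Cells (1,000/well) were plated 4 h before compound, then infected with HCVcc-Cre virus (~0.5 moi). After 44 h further culture, infection was read as luciferase luminescence following a 15 min substrate incubation at room temperature.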
# HCMV antiviral: inhibitors of human cytomegalovirus; HFF cells, HCMV-luciferase reporter, 72 h; stronger effect = lower value; AID 1259415; activity change, negative = inhibition, % at 57.5 µM; hit rate 4.5% among 410,000; in the data active = activity change below about -60%; inconclusive = no clear call, values can overlap the other calls; inactive = above about -39%; note: % is set by controls: 0 for no effect and ±100 for the full control effect
#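 After 16 h attachment at 37C, HFF cells received test compound and HCMV-luciferase (1 PFU/cell); reporter luminescence read 72 h later, data normalized against buffer-only and known inhibitor Salinomycin.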
# Lassa entry inh: Lassa virus entry inhibition; Lassa virus pseudotype entry inhibition, cell reporter; Potency, µM (titrated, usually from 37.9 µM), for the others: at the top dose activity change, negative = inhibition, usual class: inhibitors; hit rate 1.2% among 300,000; AID 540256; calls by dose curve; tested in HEK293 cells; note: potency is the fitted concentration of half-maximal effect; % is set by controls: 0 for no effect and ±100 for the full control effect; nearly all actives have a fitted effect of over 50% in size
# FMDV inh: antivirals against foot and mouth disease virus; hit rate 1.2% among 410,000; Potency, µM (doses to about 57.9 µM), for the others: at the top dose activity change, negative = inhibition, most hits filed as inhibitors; FMDV antiviral cell-based qHTS; AID 1159524; calls by dose curve; tested in HEK293T cells; note: read-out not given here; potency is the fitted concentration of half-maximal effect; % is set by controls: 0 for no effect and ±100 for the full control effect; nearly all actives have a fitted effect of over 45% in size
# MARV entry inh: Marburg virus entry inhibition; Marburg virus pseudotyped entry inhibition, cell reporter; Potency, µM (highest dose often 37.8 µM), inactives show top-dose activity change, negative = inhibition, most hits filed as inhibitors; hit rate 1.8% among 300,000; AID 540276; calls by dose curve; tested in HEK293 cells; note: potency is the fitted concentration of half-maximal effect; % is set by controls: 0 for no effect and ±100 for the full control effect
# SARS PLpro yeast-2: Rescues yeast growth by inhibiting SARS-CoV PLpro | shares compounds with SARS PLpro yeast-1 | yeast expressing SARS-CoV PLpro, growth phenotype rescue | calls only | hit rate 19% among 1,000 | AID 652038; call rule not given here
# * marks the source's active call; other numbers are inactive results; i = inactive; ? = inconclusive; · = no result given; + = active, no number; [ ] = dose if it differs, or a comment.
SMILES,SARS PLpro yeast-1,HCV inh,HCMV antiviral,Lassa entry inh,FMDV inh,MARV entry inh,SARS PLpro yeast-2
Fc1cccc(-c2cc3cnc(Nc4cccc(C(F)(F)F)c4)cc3[nH]2)c1,·,·,-36.9,·,·,·,·
Cc1ccc2[nH]c(=O)c(C3C(C#N)=C(N)Oc4c3ccc3cccnc43)cc2c1 (centres undefined),12.6µM*,10µM*,-92.0*,?,?,?,+
CC(C)Oc1ccc(Cn2c(-c3ccco3)n[nH]c2=S)cc1,22.4µM*,4.0%,18.7,5.8%,3.4%,11.4%[46.1 µM],i
CCOc1ccccc1OCC(=O)Nc1cc(S(=O)(=O)N2CCCCC2)ccc1N1CCN(CC)CC1,-4.0%,?,2.3,-0.8%,-22.4%,?,·
CCCCOc1ccc(C(=O)NCC(=O)NC2CC2)cc1,11.2µM*,13.5%,-15.6,-6.5%,5.1%,22.4%,i
Cc1ccc2oc(-c3cc(NC(=O)Cc4ccccc4)ccc3Cl)nc2c1,·,·,-35.4,?,46.3%,10.1%[46.1 µM],·
COc1ccc(OC)c([C@H]2/C(=C(\O)c3ccc(C)cc3)C(=O)C(=O)N2Cc2ccco2)c1,·,·,·,·,·,-23.6%[46.1 µM],·
COC(=O)N[C@H](CC(C)=O)c1cccc(F)c1,·,·,·,·,·,-6.7%[14.2 µM],·
CCOC(=O)C1=CN(CCC=C(C)C)C(=O)N(C(C)=O)C1c1ccccc1 (centres undefined),·,·,·,·,·,57.1%[14.2 µM],·
COc1ccc(-c2nn(-c3ccccc3)cc2/C=N/NC(=S)NC(C)C)cc1OC,7.08µM*,?,-2.2,-25.5%,-20.4%,?,+
C/C(N)=C(/C#N)C(=O)CSc1nc2ccccc2c(=O)n1Cc1ccc(C)cc1,4.0%,-7.7%,?,?,-25.1%,?,·
Cc1ccc(-n2ncc(C(=O)NCCCN3CCc4ccccc4C3)c2C2CCN(C(=O)OC(C)(C)C)CC2)cc1C,·,·,0.0,?,-13.3%,·,·
CCNc1ccccc(-c2ccc3ccccc3n2)c1=O,11.2µM*,18.6%,48.4,9.8%,31.3%,21.1%,i
CCOC(=O)c1[nH]c2ccc(Cl)cc2c1NC(=O)c1nonc1C,?,?,10.4,-1.8%,-17.1%,9.3%,+
CCN(CC)CCN(Cc1cc2cc(C)cc(C)c2[nH]c1=O)C(=S)NCc1ccco1,0.9%,0.9%,?,-0.5%,-13.8%,?,·
O=C(COc1ccc(F)cc1)Nc1ccccc1C(=O)OCc1cc(=O)n2ccsc2n1,·,·,67.0,?,-22.6%,·,·
NC(=S)N/N=C/C=C/c1ccccc1,1.58µM*,-11.8%,-32.9,13.7%,15.7%,-3.3%,+
NC(=S)N/N=C/c1ccc2ccccc2c1,5.62µM*,-16.0%,-24.9,7.9%,5.7%,?,+
C/C(=C\C[Si](C)(C)C)CCC=O,·,·,·,·,·,-25.1%[14.2 µM],·
CCN(CC)c1ccc(/C=N/NC(=O)Cc2cccs2)c(O)c1,5.01µM*,?,-99.9*,3.16µM*,22.1%,16.4µM*,i
COc1ccccc1NC(=S)NNC(=O)c1nn(C)c(C)c1Br,15.8µM*,33.9%,-21.6,6.5%,58.3%,13.7%,i
Cc1c(Cl)cccc1Nc1nn2c(=O)c3ccc(C(=O)NCCC4=CCCCC4)cc3nc2s1,·,·,-35.4,-9.9%[46.1 µM],?,·,·
COC(=O)c1ccc(OCC2c3cc(OC)c(OC)cc3CCN2C(=O)c2cccc(C)c2)cc1 (centres undefined),·,·,6.0,?,?,·,·
COc1ccc(C(=O)N2CCC3(CC2)c2ccccc2[C@@H](NC(=O)c2ccccn2)[C@@H]3OC)c(O)c1,·,·,·,·,47.0%,·,·
CCCc1cc(N2CCN(c3ccccc3)CC2)n2cnnc2n1,·,·,?,-8.7%[46.1 µM],?,4.0%[46.1 µM],·
SMILES,SARS PLpro yeast-1,HCV inh,HCMV antiviral,Lassa entry inh,FMDV inh,MARV entry inh,SARS PLpro yeast-2
Cc1c2cnn(CC(=O)N3CCCCC3)c(=O)c2c(C)n1Cc1ccc(Cl)cc1,·,·,-6.2,?,-24.9%,-0.7%[46.1 µM],·
COc1cc(OC)c2c(-c3cccc(-c4ccc(CO)cc4)c3)cc(=O)oc2c1,10.0%,?,·,·,?,·,·
COC(=O)N[C@H]1CC=C[C@@H]1Cc1cccc(Oc2ccccc2)c1,·,·,-12.1,·,·,·,·
COc1ccc(-n2c(SCC(=O)/C(C#N)=C(\C)N)nc3ccccc3c2=O)cc1OC,-0.2%,10.8%,-3.7,·,-8.0%,·,·
O=C(CSc1nc2ccccc2c(=O)n1CCCN1CCOCC1)Nc1ccccc1OC(F)F,2.82µM*,5.3%,-27.6,?,-9.9%,?,i
CCOC(=O)c1ccc(-n2c(O)c(/C=N/NC(=O)C3COc4ccccc4O3)c3ccccc3c2=O)cc1 (centres undefined),4.47µM*,4.9%,0.5,?,-26.5%,-15.0%,i
O=C(O)CCn1cnc2onc(-c3ccccc3Cl)c2c1=O,·,·,11.7,15.5%[46.1 µM],29.6%,-10.0%[46.1 µM],·
COc1ccc(/C=C(\C#N)C(=O)OCC(=O)NCc2ccc(Cl)cc2)cc1,?,-3.4%,·,0.0%,·,-0.1%,i
CCc1nc(NC[C@H]2CCCO2)c(C#N)c2c1COC(C)(C)C2,·,·,·,·,·,4.8%[46.1 µM],·
COc1ccccc1-n1c(=O)c2c3c(sc2n(C)c1=O)CN(C(C)=O)CC3,·,·,0.0,5.4%[46.1 µM],4.9%,·,·
Cc1ccc(-c2cc(=O)c3cc(F)ccc3[nH]2)cc1,?,-5.8%,-0.4,14.8%,35.3%,-21.6%,i
CCOc1ccc(NC(=O)c2cc3c(s2)-c2ccccc2OC3)cc1,·,·,-27.0,·,-26.5%,3.1%[46.1 µM],·
O=C(c1ccc(CSc2ccc(Cl)cc2)cc1)N1CCOCC1,-1.2%,?,-30.5,·,1.4%,·,·
COc1ccc(NC(=O)c2cc3c([nH]c2=O)CC(c2ccccc2)CC3=O)cc1 (centres undefined),·,·,40.3,22.3%[46.1 µM],7.3%,·,·
COc1cccc(C(=O)C2CCCN(Cc3cccc(OCCO)c3)C2)c1 (centres undefined),-1.3%,2.1%,54.9,15.7%[46.1 µM],-20.6%,-3.2%[46.1 µM],·
Cc1ccc(O)c(N=NC2=C(O)CC(C)(C)CC2=O)c1,17.8µM*,?,-101.2*,?,21.8%,10µM*,+
COc1ccc(S[C@]2(c3nc(C)no3)CC(=O)N(C(=O)c3ccccc3)[C@@H]2c2ccc(OC)cc2)cc1,·,·,-8.6,·,·,·,·
O=C(N/N=C/c1cc(Cl)ccc1O)c1ccc(Br)cc1,?,3.16µM*,-101.9*,10µM*,6.1%,?,i
Cc1c(NC(=O)CSc2ccc(Cl)cc2)cccc1-c1nc2ncccc2o1,?,?,?,?,-29.1%,?,?
CNC(=O)N(C1=NCCCCC1)c1ccc(Br)cc1,·,8.9%,34.9,3.3%,-15.1%,3.4%,i
CCc1nnc(NC(=O)C(NC(=O)c2ccccc2Cl)C(C)C)s1 (centres undefined),5.4%,-0.9%,-30.9,4.2%,-17.9%,-0.6%[46.1 µM],·
c1cncc(-c2ccc3ncnc(NCc4ccc5c(c4)OCO5)c3c2)c1,3.5%,·,-22.2,·,-16.5%,·,i
